PubChem BioAssay (NCATS)
Records with an inconclusive call do not appear. Entries that show only a call come without a potency. The source made the active and inactive calls. Calls follow the shape of the dose curve; as a rule, active = well fitted curve in the direction sought with a large enough effect; inconclusive = small, poorly fitted or top-dose-only effect, or another doubt; inactive = no such curve, though single readings can be large or run the other way.

target: Metallo-beta-lactamase type 2 (Klebsiella pneumoniae) (UniProt C7C422); experiment: qHTS to identify inhibitors of the New Delhi Metallo-beta-lactamase (NDM): assay validation screen against the NCATS LOPAC Collection (AID 1794843); settings: NDM-1 enzyme, nitrocefin hydrolysis, absorbance 485 nm; series mostly up to 38.4 µM;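 also: nitrocefin turnover by NDM-1 measured as 485 nm absorbance at plateau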
Summary of the method: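 Enzyme 2 nM final, 50 mM HEPES pH 7.0, 1 uM ZnSO4, 0.01% Tween20; cpds in DMSO, preincub w/ enzyme; + nitrocefin (50 uM stock); A485 at plateau; no-enzyme column as blank.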

Chain of Metallo-beta-lactamase type 2 (Klebsiella pneumoniae) (C7C422 whole entry, looked up): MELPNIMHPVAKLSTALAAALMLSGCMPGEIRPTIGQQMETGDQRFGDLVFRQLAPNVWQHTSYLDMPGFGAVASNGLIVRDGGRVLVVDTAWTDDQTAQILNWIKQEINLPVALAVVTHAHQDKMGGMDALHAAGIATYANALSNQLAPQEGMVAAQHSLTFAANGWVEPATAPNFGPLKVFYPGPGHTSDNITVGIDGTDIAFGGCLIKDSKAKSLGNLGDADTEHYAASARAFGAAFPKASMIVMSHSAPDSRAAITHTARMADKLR

Row | SMILES | Potency
1 | CC[C@H]1OC(=O)[C@H](C)C(O[C@H]2C[C@@](C)(OC)[C@@H](O)[C@H](C)O2)[C@H](C)[C@@H](OC2O[C@H](C)C[C@H](N(C)C)[C@H]2O)[C@](C)(O)C[C@@H](C)CN(C)[C@H](C)[C@@H](O)[C@]1(C)O (stereo not given in full) | inactive
2 | Nc1ccn([C@H]2O[C@H](CO)[C@@H](O)C2(F)F)c(=O)n1 | inactive
3 | CO[C@H]1O[C@@H]2O[C@]3(C)CC[C@@H]4[C@@H](C)CC[C@H]([C@H]1C)[C@]24OO3 | inactive
4 | O=C1NC(O)=NC1(c1ccccc1)c1ccccc1 | inactive
5 | O=C1NC(=O)c2c1c(-c1ccccc1)cc1[nH]c3ccc(O)cc3c21 | inactive
